Reference: PubChem BioAssay (EPA / NIEHS)
Values joined by “and” are separate entries in the source; they are usually repeats but may differ in a detail not shown here. Equal entries are not always repeated. Inconclusive results are not listed. Where a structure was tested more than once in an assay, its records may differ in their call. Active and inactive are the calls of the source. How the source made its calls, unless noted: active means hit-call score of the fitted dose curve at least 0.9, where 1 is the maximum; inconclusive means response in the unintended direction; inactive means score below 0.9.

Assays:
[1] = target: Estrogen receptor (Homo sapiens) (UniProt P03372); test: ATG_ERa_TRANS: Attagene TRANS-FACTORIAL HepG2 Assay for human Estrogen Receptor alpha (ERa) (AID 2282970); conditions: HepG2 Attagene TRANS ERa GAL4 reporter, mRNA
Estrogen receptor (Homo sapiens), sequence (P03372 whole entry, looked up, the tested form may be a part): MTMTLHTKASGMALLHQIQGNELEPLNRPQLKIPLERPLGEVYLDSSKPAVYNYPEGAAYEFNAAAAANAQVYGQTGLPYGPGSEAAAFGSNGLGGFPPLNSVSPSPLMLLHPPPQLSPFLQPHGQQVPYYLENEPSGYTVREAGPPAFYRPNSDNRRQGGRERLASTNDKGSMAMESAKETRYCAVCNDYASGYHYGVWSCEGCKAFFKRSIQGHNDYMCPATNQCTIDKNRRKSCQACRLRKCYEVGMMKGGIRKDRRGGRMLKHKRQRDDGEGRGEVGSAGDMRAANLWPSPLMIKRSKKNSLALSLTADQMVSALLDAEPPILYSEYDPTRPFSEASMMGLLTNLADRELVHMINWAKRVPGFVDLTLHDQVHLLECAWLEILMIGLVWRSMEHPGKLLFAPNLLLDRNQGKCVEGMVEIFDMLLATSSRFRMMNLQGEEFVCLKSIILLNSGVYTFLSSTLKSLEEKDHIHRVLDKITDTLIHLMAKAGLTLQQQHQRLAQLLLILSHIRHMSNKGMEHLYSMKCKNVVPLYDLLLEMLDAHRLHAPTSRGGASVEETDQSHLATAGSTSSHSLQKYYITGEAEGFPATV
In short: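 Transactivation via ERa-Gal4 chimera in HepG2; 24 hour incubation; reporter mRNA detected by fluorescence RT-PCR and capillary electrophoresis.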

[2] = ATG_GAL4_TRANS: Attagene TRANS-FACTORIAL HepG2 Assay for GAL4 (Internal Marker) (AID 2282976); conditions: HepG2 Attagene TRANS GAL4 internal marker reporter
In short: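 Fluorescence from capillary electrophoresis of labelled RT-PCR products quantifies reporter mRNA induction after 24 h dosing of HepG2 cells carrying transfected GAL4-UAS reporter transcription units. Vehicle DMSO serves as baseline.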

[3] = target: Bile acid receptor (Homo sapiens) (UniProt Q96RI1); test: ATG_FXR_TRANS: Attagene TRANS-FACTORIAL HepG2 Assay for Farnesoid X Receptor (FXR) (AID 2282979); conditions: HepG2 Attagene TRANS FXR-GAL4 reporter transcription;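 further: hits raise reporter mRNA above DMSO so AC50 marks FXR activation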
Bile acid receptor (Homo sapiens), sequence (Q96RI1 whole entry, looked up, the tested form may be a part): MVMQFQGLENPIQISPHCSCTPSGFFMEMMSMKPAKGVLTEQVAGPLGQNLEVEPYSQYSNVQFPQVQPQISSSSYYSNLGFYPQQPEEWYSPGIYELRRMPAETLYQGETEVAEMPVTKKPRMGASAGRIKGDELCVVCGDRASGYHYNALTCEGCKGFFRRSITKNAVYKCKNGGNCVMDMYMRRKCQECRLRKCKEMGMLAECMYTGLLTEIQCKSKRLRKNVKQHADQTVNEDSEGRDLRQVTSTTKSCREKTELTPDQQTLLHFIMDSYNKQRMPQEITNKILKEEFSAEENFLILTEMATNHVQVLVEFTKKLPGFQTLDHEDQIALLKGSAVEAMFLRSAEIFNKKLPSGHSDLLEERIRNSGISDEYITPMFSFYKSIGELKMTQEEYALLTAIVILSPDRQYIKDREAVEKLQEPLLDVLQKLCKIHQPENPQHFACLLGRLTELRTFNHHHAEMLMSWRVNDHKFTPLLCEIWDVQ
In short: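 Chimeric FXR-GAL4 activity in transiently transfected human HepG2 liver cells is scored as induction of reporter mRNA after 24 h of dosing. Detection uses RT-PCR with fluorescent labelling and capillary electrophoresis, with DMSO serving as baseline.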

[4] = ATG_M_32_TRANS: Attagene TRANS-FACTORIAL HepG2 Assay for M32 Transcription Factor (Internal Marker) (AID 2282984); conditions: HepG2 Attagene TRANS M32 internal marker reporter
In short: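 Measures reporter mRNA induction in human HepG2 liver cells after 24 h chemical treatment. Transcripts from transiently transfected GAL4-UAS reporter units are amplified, fluorescently labelled and sized by capillary electrophoresis; gain of signal relative to DMSO.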

[5] = target: Nuclear receptor subfamily 4 group A member 2 (Homo sapiens) (UniProt P43354); test: ATG_NURR1_TRANS: Attagene TRANS-FACTORIAL HepG2 Assay for human Nuclear Receptor Related Protein 1 (NURR1) (AID 2282985); conditions: HepG2 Attagene TRANS reporter, mRNA readout
Nuclear receptor subfamily 4 group A member 2 (Homo sapiens), sequence (P43354 whole entry, looked up, the tested form may be a part): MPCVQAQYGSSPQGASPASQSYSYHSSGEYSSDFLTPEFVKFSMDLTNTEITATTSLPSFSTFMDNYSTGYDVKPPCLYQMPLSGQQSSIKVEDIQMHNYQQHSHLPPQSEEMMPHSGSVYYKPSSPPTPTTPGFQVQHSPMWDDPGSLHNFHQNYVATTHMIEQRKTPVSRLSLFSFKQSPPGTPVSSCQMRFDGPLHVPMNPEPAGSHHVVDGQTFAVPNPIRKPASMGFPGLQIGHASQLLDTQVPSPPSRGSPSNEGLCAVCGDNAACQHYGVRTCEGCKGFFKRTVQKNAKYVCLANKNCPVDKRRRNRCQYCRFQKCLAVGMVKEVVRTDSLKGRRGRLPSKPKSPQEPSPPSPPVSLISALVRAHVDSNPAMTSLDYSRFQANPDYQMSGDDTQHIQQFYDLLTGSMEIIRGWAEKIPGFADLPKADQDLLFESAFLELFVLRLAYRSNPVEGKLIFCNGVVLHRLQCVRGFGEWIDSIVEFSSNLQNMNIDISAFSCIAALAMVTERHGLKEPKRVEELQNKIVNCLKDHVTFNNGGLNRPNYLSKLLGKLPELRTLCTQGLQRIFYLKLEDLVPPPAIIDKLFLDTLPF
In short: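 Transient transfection of HepG2, human liver cells, with multiple GAL4-UAS reporter transcription units. Cells dosed 24 h, RNA isolated, reverse-transcribed, PCR-amplified, FAM-labelled, HpaI-digested, sized by capillary electrophoresis. DMSO served as negative control.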

[6] = target: Transcriptional activator Myb (Homo sapiens) (UniProt P10242); test: ATG_Myb_CIS: Attagene CIS-FACTORIAL HepG2 Assay for human Myeloblastosis (Myb) Proto-Oncogene Transcription Factor (AID 2282986; active means hit-call score of the fitted dose curve at least 0.9, where 1 is the maximum; inactive means score below 0.9); conditions: HepG2 Attagene CIS-FACTORIAL Myb reporter transcription; actives raise or lower the signal
Transcriptional activator Myb (Homo sapiens), sequence (P10242 whole entry, looked up): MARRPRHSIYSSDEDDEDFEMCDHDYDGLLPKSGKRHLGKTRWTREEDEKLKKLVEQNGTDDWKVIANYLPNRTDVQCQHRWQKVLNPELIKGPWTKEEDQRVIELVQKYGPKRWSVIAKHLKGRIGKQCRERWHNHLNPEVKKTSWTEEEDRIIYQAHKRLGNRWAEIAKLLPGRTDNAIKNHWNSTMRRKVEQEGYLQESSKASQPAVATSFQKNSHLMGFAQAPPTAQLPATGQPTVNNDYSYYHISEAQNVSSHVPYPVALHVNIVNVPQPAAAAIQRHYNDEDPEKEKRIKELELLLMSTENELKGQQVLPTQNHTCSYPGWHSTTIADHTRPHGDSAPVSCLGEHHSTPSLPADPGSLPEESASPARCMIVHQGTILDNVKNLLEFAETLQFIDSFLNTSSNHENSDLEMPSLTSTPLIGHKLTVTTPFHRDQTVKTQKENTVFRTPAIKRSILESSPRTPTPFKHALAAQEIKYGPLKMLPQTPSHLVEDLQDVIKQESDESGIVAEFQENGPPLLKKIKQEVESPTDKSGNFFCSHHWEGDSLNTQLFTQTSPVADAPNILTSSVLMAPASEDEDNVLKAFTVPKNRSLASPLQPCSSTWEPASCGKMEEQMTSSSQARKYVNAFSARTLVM
In short: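 Steps: transfect HepG2 with cis-regulated reporter units; dose with chemical for 24 h; isolate RNA, reverse-transcribe, PCR-amplify and FAM-label reporter sequences; digest with HpaI; resolve by capillary electrophoresis. Activity fitted in both directions relative to DMSO.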

[7] = target: Nuclear respiratory factor 1 (Homo sapiens) (UniProt Q16656); test: ATG_NRF1_CIS: Attagene CIS-FACTORIAL HepG2 Assay for human Nuclear Respiratory Factor 1 (NRF1) Orphan Gene (AID 2282987; active means hit-call score of the fitted dose curve at least 0.9, where 1 is the maximum; inactive means score below 0.9); conditions: HepG2 NRF1 cis-element reporter, Attagene multiplex; actives raise or lower the signal
In short: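 Fluorescence intensity of labelled reporter cDNA fragments, resolved by capillary electrophoresis, served as readout for NRF1 cis-element activity. Transiently transfected HepG2 cells were dosed for 24 hours; activity in either direction was fitted against DMSO negative control.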

[8] = ATG_M_61_TRANS: Attagene TRANS-FACTORIAL HepG2 Assay for M61 Transcription Factor (Internal Marker) (AID 2282988; active means hit-call score of the fitted dose curve at least 0.9, where 1 is the maximum; inactive means score below 0.9); conditions: HepG2 Attagene TRANS M61 internal marker reporter
In short: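 Background-control reporter transcript, measured after 24 h chemical exposure of transiently transfected HepG2 cells carrying multiple GAL4-UAS reporter units. Read-out by RT-PCR with 6-FAM primer extension and capillary electrophoresis, gain of signal versus DMSO.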

[9] = ATG_NFI_CIS: Attagene CIS-FACTORIAL HepG2 Assay for human Nuclear Factor I (NFI) (AID 2282989; active means hit-call score of the fitted dose curve at least 0.9, where 1 is the maximum; inactive means score below 0.9); conditions: HepG2 cis-regulatory reporter, NFI response element transcription; actives raise or lower the signal
In short: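 Read-out: reporter mRNA via RT-PCR plus capillary electrophoresis with fluorescence detection. Transiently transfected HepG2 (endogenous TF activity on cis promoters), 24 h compound exposure; gain or loss of signal fitted against DMSO.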

[10] = target: Myc proto-oncogene protein (Homo sapiens) (UniProt P01106); test: ATG_Myc_CIS: Attagene CIS-FACTORIAL HepG2 Assay for human Myelocytomatosis (Myc) Proto-Oncogene Transcription Factor (AID 2282990; active means hit-call score of the fitted dose curve at least 0.9, where 1 is the maximum; inactive means score below 0.9); conditions: HepG2, Attagene cis-reporter transcription factor activity; actives raise or lower the signal
In short: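 HepG2, transient MRTU transfection (cis promoters, endogenous TFs); 24 h dosing; TriZol RNA → oligo(dT) RT → PCR → 6-FAM primer extension → HpaI cut → CE. Bidirectional fit vs DMSO.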

[11] = target: Steroid hormone receptor ERR1 (Homo sapiens) (UniProt P11474); test: ATG_ERRa_TRANS: Attagene TRANS-FACTORIAL HepG2 Assay for human Estrogen-Related Receptor alpha (ERRa) (AID 2282971); conditions: HepG2 Attagene TRANS reporter, ERRa transactivation
Steroid hormone receptor ERR1 (Homo sapiens), sequence (P11474 whole entry, looked up, the tested form may be a part): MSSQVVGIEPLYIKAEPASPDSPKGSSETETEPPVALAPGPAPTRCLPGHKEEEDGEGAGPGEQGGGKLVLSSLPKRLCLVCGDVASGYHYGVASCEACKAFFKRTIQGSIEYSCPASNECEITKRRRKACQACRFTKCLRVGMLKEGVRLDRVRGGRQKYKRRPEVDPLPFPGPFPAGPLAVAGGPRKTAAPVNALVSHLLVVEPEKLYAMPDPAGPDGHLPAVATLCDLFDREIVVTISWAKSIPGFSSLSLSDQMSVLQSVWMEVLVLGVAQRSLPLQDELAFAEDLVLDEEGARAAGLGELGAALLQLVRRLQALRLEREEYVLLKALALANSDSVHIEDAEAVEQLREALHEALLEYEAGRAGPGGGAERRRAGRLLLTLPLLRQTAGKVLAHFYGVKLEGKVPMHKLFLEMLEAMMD
In short: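 HepG2 cells were transiently transfected with multiple GAL4-UAS reporter units, then dosed with compound for 24 h. Total RNA was reverse-transcribed, reporter cDNA PCR-amplified and fluorescently labelled, and fragments resolved by capillary electrophoresis; induction was compared with DMSO.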

[12] = target: X-box-binding protein 1 (Homo sapiens) (UniProt P17861); test: ATG_Xbp1_CIS: Attagene CIS-FACTORIAL HepG2 Assay for human X-box Binding Protein 1 (XBP1) (AID 2282972; active means hit-call score of the fitted dose curve at least 0.9, where 1 is the maximum; inactive means score below 0.9); conditions: HepG2 XBP1 cis-element reporter, Attagene multiplex; actives raise or lower the signal
X-box-binding protein 1 (Homo sapiens), sequence (P17861 whole entry, looked up): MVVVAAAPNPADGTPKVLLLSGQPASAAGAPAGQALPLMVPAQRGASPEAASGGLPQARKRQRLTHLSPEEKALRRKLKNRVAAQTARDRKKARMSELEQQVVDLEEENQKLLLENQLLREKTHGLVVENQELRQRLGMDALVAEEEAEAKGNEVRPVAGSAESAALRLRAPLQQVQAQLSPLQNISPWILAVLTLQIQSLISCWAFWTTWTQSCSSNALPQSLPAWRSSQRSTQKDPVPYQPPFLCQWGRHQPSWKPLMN
In short: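 HepG2, transient MRTU transfection (cis-promoter driven), 24 h compound exposure. Total RNA → oligo(dT) RT → PCR → 6-FAM labeling → HpaI cut → CE. Bidirectional fit vs DMSO.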

[13] = target: Hepatocyte nuclear factor 4-alpha (Homo sapiens) (UniProt P41235); test: ATG_HNF4a_TRANS: Attagene TRANS-FACTORIAL HepG2 Assay for human Hepatocyte Nuclear Factor 4 alpha (HNF4a) (AID 2282982); conditions: HepG2 HNF4a transactivation reporter, mRNA readout
Hepatocyte nuclear factor 4-alpha (Homo sapiens), sequence (P41235 whole entry, looked up, the tested form may be a part): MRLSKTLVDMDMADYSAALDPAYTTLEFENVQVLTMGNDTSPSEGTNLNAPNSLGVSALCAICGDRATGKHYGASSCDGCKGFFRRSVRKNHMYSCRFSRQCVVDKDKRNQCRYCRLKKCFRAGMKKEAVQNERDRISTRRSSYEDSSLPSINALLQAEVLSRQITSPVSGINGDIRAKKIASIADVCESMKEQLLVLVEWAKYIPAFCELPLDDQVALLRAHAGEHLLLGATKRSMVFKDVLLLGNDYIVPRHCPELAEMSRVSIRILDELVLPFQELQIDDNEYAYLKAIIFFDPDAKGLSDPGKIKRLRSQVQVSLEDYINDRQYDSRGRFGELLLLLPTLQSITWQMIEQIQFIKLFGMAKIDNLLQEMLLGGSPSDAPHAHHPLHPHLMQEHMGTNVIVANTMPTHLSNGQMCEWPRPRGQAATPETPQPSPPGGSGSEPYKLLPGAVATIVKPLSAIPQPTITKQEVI
In short: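 Readout is fluorescent reporter-transcript fragments resolved by capillary electrophoresis after RT-PCR from HepG2 cells dosed for 24 h. Cells carried transfected GAL4-UAS reporter constructs measuring exogenous NR-GAL4 chimera activity; DMSO served as baseline.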

[14] = ATG_M_06_TRANS: Attagene TRANS-FACTORIAL HepG2 Assay for M06 Transcription Factor (Internal Marker) (AID 2282983); conditions: HepG2 Attagene TRANS M06 internal marker reporter;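 further: reporter transcript level by RT-PCR then capillary electrophoresis fluorescence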
In short: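 Measured by capillary electrophoresis of fluorescently labelled RT-PCR products, this endpoint reflects reporter mRNA in HepG2 cells harbouring exogenous NR-GAL4 reporter constructs after 24 h exposure, with DMSO as baseline.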

[15] = target: Oxysterols receptor LXR-beta (Homo sapiens) (UniProt P55055); test: ATG_LXRb_TRANS: Attagene TRANS-FACTORIAL HepG2 Assay for human Liver X Receptor beta (LXRb) (AID 2282981); conditions: HepG2 Attagene TRANS GAL4-LXRb reporter, mRNA
Oxysterols receptor LXR-beta (Homo sapiens), sequence (P55055 whole entry, looked up, the tested form may be a part): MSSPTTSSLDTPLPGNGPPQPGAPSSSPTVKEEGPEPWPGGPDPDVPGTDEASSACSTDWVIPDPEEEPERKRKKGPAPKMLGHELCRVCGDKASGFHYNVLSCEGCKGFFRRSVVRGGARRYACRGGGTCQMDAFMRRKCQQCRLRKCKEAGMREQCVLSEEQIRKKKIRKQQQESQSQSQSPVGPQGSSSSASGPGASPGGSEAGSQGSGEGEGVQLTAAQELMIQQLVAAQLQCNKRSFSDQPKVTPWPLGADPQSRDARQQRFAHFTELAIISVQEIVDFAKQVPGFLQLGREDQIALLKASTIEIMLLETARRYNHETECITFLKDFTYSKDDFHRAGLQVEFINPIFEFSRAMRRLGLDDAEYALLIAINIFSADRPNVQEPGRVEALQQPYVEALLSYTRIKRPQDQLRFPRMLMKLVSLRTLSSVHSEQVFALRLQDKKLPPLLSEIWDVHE
In short: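 Transient transfection HepG2 (multiplexed RTUs, GAL4-UAS); NR-Gal4 chimera; 24 h exposure; RNA → RT-PCR → 6-FAM primer extension → HpaI → CE; increase vs DMSO.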

[16] = ATG_M_19_TRANS: Attagene TRANS-FACTORIAL HepG2 Assay for M19 Transcription Factor (Internal Marker) (AID 2282974); conditions: HepG2 Attagene TRANS-FACTORIAL M19 internal marker reporter
In short: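 Cells: human HepG2, transiently transfected with multiplexed reporter transcription units. Exposure: 24 h. Detection: RT-PCR of reporter mRNA with capillary electrophoresis. Analysis: gain-of-signal vs DMSO.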

[17] = target: Estrogen-related receptor gamma (Homo sapiens) (UniProt P62508); test: ATG_ERRg_TRANS: Attagene TRANS-FACTORIAL HepG2 Assay for human Estrogen-Related Receptor gamma (ERRg) (AID 2282977); conditions: HepG2 Attagene TRANS reporter, ERRg transactivation;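 further: hits increase reporter signal over DMSO so potencies reflect activators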
Estrogen-related receptor gamma (Homo sapiens), sequence (P62508 whole entry, looked up, the tested form may be a part): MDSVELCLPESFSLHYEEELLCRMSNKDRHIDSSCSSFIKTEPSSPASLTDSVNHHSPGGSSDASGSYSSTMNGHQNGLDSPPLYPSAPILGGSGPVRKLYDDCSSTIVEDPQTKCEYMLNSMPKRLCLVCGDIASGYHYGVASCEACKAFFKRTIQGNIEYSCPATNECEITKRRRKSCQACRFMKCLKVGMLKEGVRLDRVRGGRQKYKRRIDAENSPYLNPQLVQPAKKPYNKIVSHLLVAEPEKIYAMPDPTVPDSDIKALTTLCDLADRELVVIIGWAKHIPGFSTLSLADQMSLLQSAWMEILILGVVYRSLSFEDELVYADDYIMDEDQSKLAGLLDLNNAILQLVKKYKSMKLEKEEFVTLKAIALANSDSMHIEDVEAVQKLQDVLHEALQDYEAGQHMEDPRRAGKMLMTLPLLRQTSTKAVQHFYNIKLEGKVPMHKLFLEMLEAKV
In short: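 HepG2 cells transiently transfected with multiplexed GAL4-UAS reporter units driven by chimeric NR-Gal4 proteins; 24 h exposure. Reporter mRNA quantified by RT-PCR, fluorescent labelling, HpaI digestion and capillary electrophoresis; gain of signal vs DMSO.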

[18] = target: Glucocorticoid receptor (Homo sapiens) (UniProt P04150); test: ATG_GR_TRANS: Attagene TRANS-FACTORIAL HepG2 Assay for human Glucocorticoid Receptor (GR) (AID 2282978); conditions: HepG2 Attagene TRANS GR reporter, mRNA transcription;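 further: activators score as hits since higher reporter transcript over DMSO is fitted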
In short: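 In this trans-factorial format, exogenous NR-GAL4 chimeric proteins in transfected HepG2 cells regulate GAL4-UAS reporter transcription. After 24 h treatment, reporter mRNA induction relative to DMSO is read by RT-PCR and capillary electrophoresis.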

[19] = target: Oxysterols receptor LXR-alpha (Homo sapiens) (UniProt Q13133); test: ATG_LXRa_TRANS: Attagene TRANS-FACTORIAL HepG2 Assay for human Liver X Receptor alpha (LXRa) (AID 2282980); conditions: HepG2 Attagene TRANS reporter, LXRa transactivation
Oxysterols receptor LXR-alpha (Homo sapiens), sequence (Q13133 whole entry, looked up): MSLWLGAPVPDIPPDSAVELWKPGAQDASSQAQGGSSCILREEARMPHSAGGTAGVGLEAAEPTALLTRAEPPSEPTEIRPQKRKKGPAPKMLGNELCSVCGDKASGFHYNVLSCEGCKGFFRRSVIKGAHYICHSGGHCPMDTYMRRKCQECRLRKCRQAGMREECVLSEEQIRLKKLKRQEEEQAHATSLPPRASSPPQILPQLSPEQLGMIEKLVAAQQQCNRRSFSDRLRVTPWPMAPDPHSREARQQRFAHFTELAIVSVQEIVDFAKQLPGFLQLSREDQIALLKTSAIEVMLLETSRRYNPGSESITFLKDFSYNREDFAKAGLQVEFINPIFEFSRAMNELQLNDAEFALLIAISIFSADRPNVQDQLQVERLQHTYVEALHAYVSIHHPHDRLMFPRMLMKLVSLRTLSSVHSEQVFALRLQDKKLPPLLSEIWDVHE
In short: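 Transient HepG2 transfectants, 24 h dosing, RT-PCR/CE mRNA reporter quantitation; gain-of-signal vs DMSO.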

Measured: AC50

CCOC(=O)c1nc(C(Cl)(Cl)Cl)n(-c2ccc(Cl)cc2Cl)n1
inactive: [2] | [3] | [6] | [7] | [8] | [9]
active: [1] 25.7 µM | [4] 100 µM | [5] 66 µM | [10] 24.5 µM

COC(=O)C(F)(F)C(F)(F)C(F)(F)C(F)(F)C(F)(F)F
inactive: [11] | [12] | [13] | [14] | [4] | [5] | [6] | [7] | [9] | [10]

COCN(COC)c1nc(N(COC)COC)nc(N(COC)COC)n1
active: [1] 49.3 µM
inactive: [12] | [3] | [15] | [13] | [14] | [6] | [7] | [9] | [10]

CCCC=O
not listed: [1] | [3] | [4] | [8] | [13]
inactive: all other assays above

O=C(NO)c1ccccc1
active: [5] 57.6 µM and 40.3 µM and 58 µM
inactive: [11] | [12] | [2] | [17] | [18] | [14] | [4] | [5] | [6] | [7] | [9] | [10]

C=CC(=O)OCC(CO)(COCC(COC(=O)C=C)(COC(=O)C=C)COC(=O)C=C)COC(=O)C=C
active: [12] 2.87 µM | [6] 7.52 µM | [7] 14.9 µM
inactive: [1] | [18] | [14] | [4] | [9] | [10]

Nc1ccn([C@@H]2O[C@H](CO)[C@@H](O)C2O)c(=O)n1 (stereo partly specified)
not listed: [1] | [4] | [8] | [12] | [14] | [17] | [19]
inactive: all other assays above

CC(C)C=O
not listed: [1] | [3] | [8] | [13] | [14]
inactive: all other assays above

CCCCCc1ccc(O)cc1
inactive: [12] | [3] | [13] | [14] | [5] | [7] | [9] | [10]
active: [1] 1.6 µM

Cn1sccc1=O
inactive: [11] | [16] | [18] | [4] | [6]
active: [12] 160 µM | [7] 170 µM | [10] 187 µM

CN(C)c1ccc(C(=C2C=CC(=[N+](C)C)C=C2)c2ccccc2)cc1
active: [12] 1.94 µM | [5] 543 nM and 1.4 µM | [9] 5.55 µM
inactive: [12] | [2] | [17] | [18] | [3] | [15] | [14] | [4] | [6] | [7] | [9] | [10]

NC(C(F)(F)F)C(F)(F)F
inactive: [11] | [12] | [4] | [5] | [6] | [7] | [9] | [10]

NNC(=O)CCCCC(=O)NN
not listed: [1] | [3] | [5] | [8] | [14] | [17] | [18] | [19]
inactive: all other assays above

C=CC(F)(F)C(F)(F)C(F)(F)C(F)(F)F
inactive: [12] | [2] | [17] | [3] | [15] | [14] | [5] | [6] | [7] | [10]

OCC(CO)(CBr)CBr
not listed: [1] | [2] | [3] | [8] | [11] | [14] | [16]
inactive: all other assays above

CC(C)c1c(C(=O)Nc2ccccc2)c(-c2ccccc2)c(-c2ccc(F)cc2)n1CC[C@@H](O)C[C@@H](O)CC(=O)O
inactive: [16] | [2] | [18] | [4] | [6] | [10]
